Screening data deposited in PubChem by National Center for Advancing Translational Sciences (NCATS).
PNC assembly inh: High Content Assay for Compounds that inhibit the Assembly of the Perinucleolar Compartment; PC3M PTB-GFP, PNC prevalence imaging, 16 h; stronger effect = lower value; AID 2417, 2010; activity change (PNC), negative = inhibition, % at 10 µM; 140,000 tested, 3.1% active;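 active = readout at or below -70, meaning at least 70% loss of cells showing the perinucleolar compartment, a nuclear body marking cancer cells; inconclusive = readout between -30 and a set limit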;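 also: plate controls were DMSO wells for no effect and camptothecin positive control wells for full effect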
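Read-out is percentage of cells bearing a perinucleolar compartment, from automated 20x imaging of fixed, Hoechst-stained PC3M PTB-GFP cells. Cells were seeded 4 h, then exposed 16 h to compound (23 nl of library stock) in duplicate plates.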
IMPase Li cell: qHTS Assay for Identifying the Cell-Membrane Permeable IMPase Inhibitors: Potentiation with Lithium; CHO-M1 cells, IP1 TR-FRET (IP-One), carbachol + lithium; Potency, µM (titrated, usually from 59.4 µM), for the others: top-dose activity, negative = IMPase inhibition, usual class: inhibitors; 210,000 tested, 0.35% active; active = well fitted inhibition curve with a large enough effect; inconclusive = small, poorly fitted or top-dose-only effect; inactive = no such curve, though single readings can be large or run the other way;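 also: IP1 builds up when IMPase is blocked and the TR-FRET signal falls; potency is read from the fitted curve at half-maximal effect; plate controls were basal vehicle for no effect and high inhibitor control for full effect; nearly all actives have a fitted effect of over 50% in size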
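Lithium-sensitised IP1 accumulation assay; M1-expressing CHO cells treated 30 min at 37C with compound. Competitive antibody detection by time-resolved FRET followed a 10 min room-temperature lysis step.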
IMPase inh: qHTS Assay for Identifying the Cell-Membrane Permeable IMPase Inhibitors; CHO-M1 cells, IP1 accumulation, HTRF TR-FRET ratio; AID 901, 2007; 120,000 tested, under 10 active; inhibition (IP1 accumulation), % at 46.1 µM; active = well fitted curve in the direction sought with a large enough effect in the signal ratio, not every such curve was filed as active; inconclusive = small, poorly fitted or top-dose-only effect, or a change in a side signal; inactive = no such curve, though single readings can be large or run the other way; the % refers to the signal ratio;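 also: cells stimulated with carbachol in lithium chloride buffer; plate controls were DMSO basal wells for no effect and reference inhibitor wells for full effect; higher means more IMPase inhibition seen as more IP1 and lower FRET ratio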
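The IP-One HTRF competitive assay in carbachol-stimulated CHO-M1 cells quantifies cellular IP1. Compounds spanned up to 46 uM final, and activity is expressed as AC50 from concentration-response fits of the ratio and donor data.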
ALDH1A1 block: qHTS Assay for Inhibitors of Aldehyde Dehydrogenase 1 (ALDH1A1). Aldehyde dehydrogenase 1A1 (Homo sapiens), P00352. Purified ALDH1A1, NADH fluorescence, propionaldehyde substrate. Potency, µM (highest dose often 75.3 µM), without a hit: at the highest dose activity, negative = inhibition, actives largely listed as inhibitors. 220,000 tested, 7.3% active. AID 1030, 2008;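 also: potency is read from the fitted curve at half-maximal effect; plate controls were no enzyme wells and a reference inhibitor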
Target sequence (P00352 whole entry, looked up): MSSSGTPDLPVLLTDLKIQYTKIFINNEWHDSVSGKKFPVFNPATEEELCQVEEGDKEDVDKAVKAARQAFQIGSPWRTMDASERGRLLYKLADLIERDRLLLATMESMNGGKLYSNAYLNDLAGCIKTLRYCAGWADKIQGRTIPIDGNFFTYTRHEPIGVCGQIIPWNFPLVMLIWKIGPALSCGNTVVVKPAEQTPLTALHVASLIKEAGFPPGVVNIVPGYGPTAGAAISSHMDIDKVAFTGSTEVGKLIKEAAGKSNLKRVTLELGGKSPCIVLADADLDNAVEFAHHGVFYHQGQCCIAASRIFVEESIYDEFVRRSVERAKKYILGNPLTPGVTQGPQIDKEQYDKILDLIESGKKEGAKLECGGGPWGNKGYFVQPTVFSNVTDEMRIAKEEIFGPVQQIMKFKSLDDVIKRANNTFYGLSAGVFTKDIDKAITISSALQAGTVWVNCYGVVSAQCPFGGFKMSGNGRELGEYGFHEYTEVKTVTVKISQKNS
HPGD inh: qHTS Assay for Inhibitors of HPGD (15-Hydroxyprostaglandin Dehydrogenase); 15-hydroxyprostaglandin dehydrogenase [NAD(+)] (Homo sapiens), P15428; purified HPGD, NADH fluorescence kinetic, PGE2 substrate; Potency, µM, for inactives: at the top dose activity change, negative = inhibition, hits mostly inhibitors; 150,000 tested, 4.3% active; also: potency is read from the fitted curve at half-maximal effect
Target sequence (P15428 whole entry, looked up): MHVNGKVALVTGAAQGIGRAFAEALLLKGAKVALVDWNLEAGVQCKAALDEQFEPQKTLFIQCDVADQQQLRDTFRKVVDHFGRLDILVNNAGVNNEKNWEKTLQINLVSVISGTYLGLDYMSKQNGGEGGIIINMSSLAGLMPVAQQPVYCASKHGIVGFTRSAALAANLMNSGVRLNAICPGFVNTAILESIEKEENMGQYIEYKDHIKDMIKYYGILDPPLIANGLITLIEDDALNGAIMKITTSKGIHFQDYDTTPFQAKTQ
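20 nM HPGD preincubated 15 min at room temperature with compound in 50 mM Tris-HCl pH 8, 0.01% Tween 20. Started with 1 mM NAD+ and 30 uM prostaglandin E2; NADH fluorescence (360/450 nm) read 5 times over 30-s intervals, last minus first.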
* marks the source's active call; other numbers are inactive results; ? = inconclusive; . = no result given; [ ] = remark or other dose. Compounds with a hit are over-represented: about 11% of the library has one in this group of screens. Unless noted, calls follow the shape of the dose curve; as a rule, active = well fitted inhibition curve with a large enough effect (not every such curve was filed as active); inconclusive = small, poorly fitted or top-dose-only effect, or another doubt; inactive = no such curve, though single readings can be large or run the other way. Unless noted, % is scaled to controls: 0 for no effect and ±100 for the full control effect.

SMILES	PNC assembly inh	IMPase Li cell	IMPase inh	ALDH1A1 block	HPGD inh
CS(=O)(=O)c1ccc(C2=C(c3ccccc3)C(=O)OC2)cc1	.	?	.	2.8µM*	15%
Cc1ccc(NC(=S)c2nc3ccccc3[nH]2)c(C)c1	15	10%	.	?	32µM*
COCCCN=C1NN=C(c2cc(C)n(-c3ccccc3F)c2C)CS1	.	36%	.	25µM*	.
CCCOc1ccc(N2C(=O)CC(N3CCN(C(=O)c4ccco4)CC3)C2=O)cc1 (configuration not stated)	-7	-6%	8	?	7%
C[N+](C)(C)c1ccc([C@H](N)C(=O)O)cc1	.	8%	.	-1%[13.5 µM]	-7%
O=c1oc2cc(Br)ccc2n1CSC1=NCCS1	-20	15%[38.3 µM]	2	?	22µM*
Cc1ccc(CC(Cc2nc3ccccc3[nH]2)c2nc3ccccc3[nH]2)cc1 (configuration not stated)	.	-2%	-3	5%	-12%
N#Cc1cccc(NC(=O)N2CCCC3(CCN(C(=O)c4cnccn4)CC3)C2)c1	.	0%	.	10%	-1%
Cc1cc(C)c(C#N)c(SCC(=O)N2CCN(Cc3ccccc3)CC2)n1	-6	16%[38.3 µM]	?	20µM*	-21%
CC(=O)C1=C(C)NC(SCC(=O)c2ccc(C)cc2)=C(C#N)C1c1ccco1 (configuration not stated)	5	33%[38.3 µM]	4	10µM*	28µM*
O=C(O)[C@@H]1CCCNC1	.	2%	-10[20.6 µM]	-3%[20.9 µM]	-3%
N#Cc1c(Cl)c(Cl)c2nnc(-c3ccc(Br)cc3)n2c1Cl	42	6%[38.3 µM]	0	?	13µM*
Cc1ccc(/C=N/N2CCN(Cc3ccccc3)CC2)o1	29	30%[38.3 µM]	2	?	-8%
CC(C)=NO[C@@H](C)c1cn([C@H](CO)Cc2ccccc2)nn1	.	.	.	14%[13.5 µM]	.
COc1cc(C2C3=C(CC(C)(C)CC3=O)Nc3c2c(=O)[nH]c(=O)n3Cc2ccccc2)ccc1O (configuration not stated)	27	0%	.	-16%	?
CCOc1ccc2[nH]cc(C(=O)NCCCN3CCOCC3)c(=O)c2c1	.	5%	.	-4%	.
CC(C)(O)C(=O)NNC(=S)Nc1cccc(C(F)(F)F)c1	.	8%	.	?	.
O=C1/C(=C/c2ccc(C(=O)O)cc2)CCC/C1=C\c1ccc(C(=O)O)cc1	-93*	-4%	.	-1%	20µM*
CCCc1cc(=O)[nH]c(SCC(=O)C(C)(C)C)n1	-10	22%[38.3 µM]	-7	-12%	-17%
O=C(CN1CCN(Cc2ccccc2Cl)C1=O)NCc1ccccc1Cl	.	.	5	.	.
C=CCOC(=O)C1=C(C)NC(=S)NC1c1cccs1 (configuration not stated)	-6	-5%	.	2.2µM*	-7%
CN(CCO)CCOCCOc1cccc2ccccc12	.	-3%	.	14µM*	.
NNC(=O)c1cc2cc3ccccc3nc2s1	.	4%	.	20µM*	.
CC1CCCN(c2ccc(C(=O)NCC3CCCO3)cn2)C1 (configuration not stated)	6	-4%[38.3 µM]	-1[1.84 µM]	-12%	11µM*
O=C(COc1ccc(S(=O)(=O)N2CCCC2)cc1Cl)NCc1ccco1	7	23%[38.3 µM]	?	?	-5%
SMILES	PNC assembly inh	IMPase Li cell	IMPase inh	ALDH1A1 block	HPGD inh
CCCCN1CN(S(=O)(=O)c2cccs2)c2nc3ccccc3nc21	?	17%[38.3 µM]	7	?	-20%
COC(Cn1c(-c2cccc(S(=O)(=O)N(C)C)c2)n[nH]c1=S)OC	.	6%	.	?	.
COc1cc(OC)cc(C(=O)Nc2nnc(Cc3ccc(OC)c(OC)c3)s2)c1	.	?	.	4%	.
CCc1nc2nc(C)cc(Nc3cc(Cl)ccc3C)n2n1	.	.	3	.	.
O=C1C=CC(=C(c2ccc(O)cc2)c2ccc(O)cc2)C=C1	.	3%	.	-10%	14µM*
COc1ccc(C2=C(Nc3ccc(Br)c(C)c3)c3ccccc3C2=O)cc1	.	.	12	.	.
Cc1c(/C=N/NC(=O)c2sc3ccccc3c2Cl)cnn1C	-26	7%[38.3 µM]	2	20µM*	-20%
CC(C)(C)OC(=O)N1CCC[C@H]1c1nnc(SCc2c(Cl)cccc2Cl)o1	-27	-6%[38.3 µM]	5	?	-11%
Cc1ccc(C(=O)OCC(=O)c2c[nH]c3ccccc23)cc1	68	6%	.	9%	-6%
COc1cc(Cl)c(C)cc1NC(=O)c1ccc(S(C)(=O)=O)cc1	.	3%	.	5%	.
O=C1CC(c2ccccc2)NC(=O)N1 (configuration not stated)	-81*	18%[38.3 µM]	-8	3%	-3%
COCc1cc(N2CCCC2)nc(-c2ccccc2)n1	.	7%	.	-3%	.
Cc1nc(N)sc1-c1csc(N(C)c2ccc(O)cc2)n1	9	13%[38.3 µM]	8	14µM*	14µM*
CC(C)=CCN1CCN(Cc2cnc(N3CCCC3)s2)CC1CCO (configuration not stated)	.	0%	.	13%	.
COC(=O)c1sc(Nc2ccccc2)nc1C	-5	9%[38.3 µM]	-1	-4%	22µM*
COc1ccccc1N1CCN(C(CNS(=O)(=O)c2ccccc2)c2cccnc2)CC1 (configuration not stated)	31	12%[38.3 µM]	-5	20µM*	-3%
CCOc1ccc(CN(C)C(=O)CCl)cc1	.	10%	.	0.05µM*	.
O=C1Nc2ccccc2/C1=N\N=C\C1=C(N2CCOCC2)C(=C\c2ccccc2)/CC1	-26	5%[38.3 µM]	-1	10µM*	-7%
CCOC(=O)c1sc2nc(CSc3ccccc3)nc(NCCN(C)C)c2c1C	.	5%	.	-8%	.
COc1cccc(OC)c1OCCCOc1ccc([N+](=O)[O-])cc1Cl	-16	10%	.	-2%	16µM*
O=C(O)COc1ccc(=O)n(-c2ccccc2)n1	48	0%[38.3 µM]	-2	13%	5%
CCCC(=O)Nc1ccc(C(=O)NCC2CCCO2)cc1 (configuration not stated)	-3	2%[38.3 µM]	-5	?	11µM*
c1nc(N2CCCCC2)c2[nH]cnc2n1	-119*	-2%	-4	1%	-11%
CCCCNC(C(=O)Nc1cccc(S(=O)(=O)N2CCOCC2)c1)c1ccccc1 (configuration not stated)	.	9%	.	13µM*	.
CCOC(=O)c1ccc(NC(=O)CC2SCCNC2=O)cc1 (configuration not stated)	?	5%[38.3 µM]	12	13µM*	-4%
O=C(O)CC(NC(=O)Cc1ccccc1)c1cc([N+](=O)[O-])ccc1Cl (configuration not stated)	.	-8%	.	-4%	.
CCCn1c(C)nc2c(NC(C)CN(C)C)nc(C)nc21 (configuration not stated)	.	-1%	.	10%	-4%
CCCCNS(=O)(=O)c1cccc(S(=O)(=O)N2CCCC2)c1	2	11%[38.3 µM]	-8	14µM*	-4%
CCOCC(=O)Nc1ccc(S(=O)(=O)N2CCOCC2)cc1	-28	2%	-7	10µM*	-1%
